These results are taken from PubChem BioAssay (NCI).

Assay in all cases: NCI-60 one-dose screen, 48 h (100 = growth as untreated, 0 = no growth, -100 = all killed)
Assay [1] concerns HCT-15 colon. Conditions: 10 µM unless noted.
The test system of assay [2] is HT29 colon. Particulars: 10 µM unless noted.
For assay [3], the system named is SNB-75 CNS. Conditions: 10 µM unless noted.
Assay [4] deals with SNB-19 CNS. Conditions: 10 µM unless noted.
In assay [5] the test system is U251 CNS. Particulars: 10 µM unless noted.
Assay [6] deals with PC-3 prostate. Conditions: 10 µM unless noted.
For assay [7], the system named is SK-MEL-5 melanoma. Particulars: 10 µM unless noted.
In assay [8] the test system is UACC-62 melanoma. Particulars: 10 µM unless noted.
For assay [9], the system named is LOX IMVI melanoma. Conditions: 10 µM unless noted.
Assay [10] concerns SK-MEL-28 melanoma. Conditions: 10 µM unless noted.
For assay [11], the system named is SK-MEL-2 melanoma. Particulars: 10 µM unless noted.
Assay [12] concerns SN12C renal. Conditions: 10 µM unless noted.
The subject of assay [13] is UO-31 renal. Particulars: 10 µM unless noted.
Assay [14] has as its system TK-10 renal. Particulars: 10 µM unless noted.
Assay [15] deals with ACHN renal. Particulars: 10 µM unless noted.
For assay [16], the system named is A498 renal. Conditions: 10 µM unless noted.
The subject of assay [17] is MOLT-4 leukemia. Particulars: 10 µM unless noted.
The subject of assay [18] is CAKI-1 renal. Particulars: 10 µM unless noted.
The subject of assay [19] is EKVX NSCLC. Particulars: 10 µM.
For assay [20], the system named is CCRF-CEM leukemia. Particulars: 10 µM.

The panel holds about 83,000 compounds, 20% with a hit somewhere; the sample as a whole holds those more often.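 In brief: 96-well plates, 48 h treatment, single concentration, percent growth endpoint.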 Values without a mark were called inactive. Calls of active or inactive are those of the source. How the source made its calls: active means growth percent below 10; inactive means the rest.

In the case of `[N-]=[N+]=Nc1ncc(-c2ccc(C(F)(F)F)cc2)c(NC2CCCCCC2)n1`, the growth was 25.9% [100 µM] in assay [1]; 31.4% [100 µM] in [2]; 49.6% [100 µM] in [3]; 40.9% [100 µM] in [4]; 30.3% [100 µM] in [5]; -8.57% [100 µM] (active) in [6]. The growth in [7] was 26.5% [100 µM]; in assay [8], 25.5% [100 µM]; in assay [9] it was 39.9% [100 µM]; in assay [10], 68.2% [100 µM]; in assay [11], 5.91% [100 µM] (active); in assay [12], 42.5% [100 µM]. The growth is 22.1% [100 µM] in [13]; 45.3% [100 µM] in assay [14]; 26.8% [100 µM] in [15]; 32.9% [100 µM] in assay [16]; 16.9% [100 µM] in assay [17].

With `CCOc1ccc(N(C)c2ccc(/C=C/C3=[N+](C)c4ccccc4C3(C)C)cc2)cc1`, the growth in [1] is 18.9%; in [2] it was -25.1% (active); in assay [3], 41.6%; in assay [4], 26.8%; in assay [5] it was -82.8% (active); in assay [6], 0.484% (active). Also, the growth is 2.07% (active) in assay [7]; 28.5% in [8]; -48.1% (active) in [9]; 19% in [10]; -45.9% (active) in assay [11]; 2.99% (active) in assay [12]. The growth in assay [13] was 3.71% (active); in assay [15], -95.9% (active); in assay [18], -2.85% (active); in assay [16] it was 42.6%; in assay [17] it was -25.4% (active).

On to `O=C1Nc2c(c(=O)n(-c3ccccc3)c3ccccc23)C(c2ccc(Cl)cc2)N1` (stereo unspecified), for which the growth in assay [1] was 90.4%; in assay [2] it was 106%; in assay [3], 80.7%; in assay [4], 60.4%; in [5], 85.9%; in [6], 105%. The growth in assay [7] was 80.4%; in [8], 62.8%; in assay [9], 36.4%; in assay [10], 90.9%; in assay [19], 86.8%; in assay [12] it was 76.3%. Moreover, the growth in [13] is 80.5%; in assay [14] it was 54.8%; in [15] it was 102%; in assay [18] it was 101%; in assay [16], 98.1%; in [20], 79.5%. In assay [17], the growth is 81.9%.

Regarding `CC(=O)N1CCN(CCNC(=O)n2cc(-c3ccncc3)c(-c3ccc(O)c(Cl)c3)n2)CC1`, the growth in assay [1] was 118%; in [2], 103%; in [3] it was 81.4%; in [4], 120%; in assay [5], 110%; in [6], 171%. In addition, the growth in assay [7] is 107%; in assay [8], 91.3%; in assay [9] it was 109%; in assay [10], 85.5%; in assay [19], 133%; in assay [12] it was 102%. Besides, the growth is 131% in assay [13]; 87.2% in assay [14]; 105% in assay [15]; 136% in assay [18]; 118% in assay [16]; 95.8% in assay [20]. Also, the growth in [17] is 85.8%.

As for `O=C(c1ccccc1)c1ccccc1-c1ccccc1`, the growth in assay [1] is 17.8%; in assay [2] it was -25.8% (active); in assay [3], 3.14% (active); in assay [4], 34.7%; in assay [5], 25.4%; in [6], 41.4%. The growth in assay [7] was 25%; in [8], 34.5%; in assay [9] it was 31.6%; in [10] it was 50.1%; in [19], 58.8%; in assay [12], 31.3%. Moreover, the growth in [13] was 44.5%; in assay [14], 8.04% (active); in assay [15], 33.7%; in assay [18], 17.4%; in assay [16], 43.1%; in [20] it was 11%. Further, in assay [17], the growth was 30.4%.

For the molecule `O=C1C(Br)=CC2C1C1C3CCC3C2(Br)C12OCCO2` (stereo unspecified), the growth is 19% in assay [1]; 8.84% (active) in [2]; 56.3% in assay [3]; 81% in assay [4]; 35.3% in assay [5]; 32% in assay [6]. The growth in assay [7] is 67.3%; in assay [8], 54.9%; in assay [9] it was 8.55% (active); in assay [10] it was 55.7%; in assay [11], 21.7%; in assay [12], 41.8%. The growth is 62% in [13]; 28.8% in [14]; -19.3% (active) in assay [18]; 52.4% in assay [16]; -3.12% (active) in [20]; 15.7% in assay [17].

Regarding `O=C(NC1CCN(Cc2ccccc2)CC1)c1cc(-c2cccnc2)nc2ccc(Cl)cc12`, the growth in assay [1] is 9.1% (active); in assay [2], 4.33% (active); in assay [3] it was 95.6%; in [4] it was 91.4%; in assay [5], 56.2%; in assay [6] it was 69.2%. Besides, the growth was 50.2% in assay [7]; 8.77% (active) in [8]; 45.2% in assay [9]; 94.1% in assay [10]; 100% in assay [11]; 69.2% in [13]. The growth was 81.6% in assay [14]; 81.2% in assay [15]; 82.6% in assay [18]; 67.2% in [16]; 64% in assay [20]; 58.9% in [17].

For the molecule `CC(=O)OC1/C=C\CC/C=C\C1` (stereo unspecified), the growth in assay [1] is 98%; in assay [2], 109%; in assay [3], 82.6%; in assay [4] it was 100%; in [5], 96.6%; in assay [6] it was 96.4%. Moreover, the growth in assay [7] was 98.8%; in assay [8], 101%; in assay [9], 106%; in [10], 111%; in assay [11], 109%; in assay [12], 95.8%. The growth was 93.5% in assay [13]; 124% in assay [14]; 96.3% in assay [15]; 86.9% in assay [16]; 103% in assay [20]; 116% in assay [17].

Regarding `COC(=O)[C@H](Cc1cn(C)cn1)NC(=O)[C@H](Cc1c[nH]c2ccccc12)NC(=O)Nc1cc(C(F)(F)F)cc(C(F)(F)F)c1`, the growth in assay [1] is 27.7% [100 µM]; in assay [2], -84.2% [100 µM] (active); in assay [3], -85.5% [100 µM] (active); in assay [4], -91% [100 µM] (active); in assay [5] it was -89.5% [100 µM] (active); in assay [6], -89.4% [100 µM] (active). In addition, the growth in [7] is -51.3% [100 µM] (active); in assay [8] it was -92.9% [100 µM] (active); in [9], -83.5% [100 µM] (active); in assay [10] it was -80.3% [100 µM] (active); in [11], -82.6% [100 µM] (active); in assay [12], -83.7% [100 µM] (active). In addition, the growth in assay [13] is 22.5% [100 µM]; in assay [14], -66.2% [100 µM] (active); in [16], -35.8% [100 µM] (active); in assay [17], -45.8% [100 µM] (active).
